Measurements as given in the supplement of paper PMC11732987, “Enantioselective OTUD7B fragment discovery through chemoproteomics screening and high-throughput optimisation” (Communications Chemistry, 2025).

How the values were obtained:
Test in all cases: log2 ratio of Biotin-Ahx-Ub-VS probe labelling (fragment/DMSO); higher = less target engagement (more negative = stronger competition), active = hit call of the paper (q ≤ 0.05, log2 ratio ≤ -1)
Settings in all cases: compound concentration: 200 uM; treatment time: 3 h
[1] = molecular target: T1, OTUD6B (UniProt Q8N6M0)
T1 sequence (whole entry): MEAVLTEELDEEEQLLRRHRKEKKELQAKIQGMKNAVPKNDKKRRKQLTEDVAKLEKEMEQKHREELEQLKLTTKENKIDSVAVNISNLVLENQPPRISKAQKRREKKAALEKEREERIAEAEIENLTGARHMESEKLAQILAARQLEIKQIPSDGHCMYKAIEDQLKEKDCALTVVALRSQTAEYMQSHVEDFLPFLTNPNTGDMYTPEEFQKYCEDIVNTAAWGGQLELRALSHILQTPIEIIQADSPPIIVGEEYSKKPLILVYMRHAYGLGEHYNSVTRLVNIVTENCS
Summary of the method: (§1)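 The table lists average log2 ratios of fragment over vehicle, from an unpaired t-test on global-median-normalised Spectronaut label-free quantities. Proteins with ≥2 unique peptides were used. Samples were HEK293T lysate (495 µg) treated in triplicate with fragment at 200 µM or vehicle for 3 h, then with Biotin-Ahx-Ub-VS (0.5 µM final) for 1 h, with labelled DUBs NeutrAvidin-enriched and run by diaPASEF LC-MS/MS.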

[2] = molecular target: T2, OTUD7B (UniProt Q6GQQ9)
T2 sequence (whole entry): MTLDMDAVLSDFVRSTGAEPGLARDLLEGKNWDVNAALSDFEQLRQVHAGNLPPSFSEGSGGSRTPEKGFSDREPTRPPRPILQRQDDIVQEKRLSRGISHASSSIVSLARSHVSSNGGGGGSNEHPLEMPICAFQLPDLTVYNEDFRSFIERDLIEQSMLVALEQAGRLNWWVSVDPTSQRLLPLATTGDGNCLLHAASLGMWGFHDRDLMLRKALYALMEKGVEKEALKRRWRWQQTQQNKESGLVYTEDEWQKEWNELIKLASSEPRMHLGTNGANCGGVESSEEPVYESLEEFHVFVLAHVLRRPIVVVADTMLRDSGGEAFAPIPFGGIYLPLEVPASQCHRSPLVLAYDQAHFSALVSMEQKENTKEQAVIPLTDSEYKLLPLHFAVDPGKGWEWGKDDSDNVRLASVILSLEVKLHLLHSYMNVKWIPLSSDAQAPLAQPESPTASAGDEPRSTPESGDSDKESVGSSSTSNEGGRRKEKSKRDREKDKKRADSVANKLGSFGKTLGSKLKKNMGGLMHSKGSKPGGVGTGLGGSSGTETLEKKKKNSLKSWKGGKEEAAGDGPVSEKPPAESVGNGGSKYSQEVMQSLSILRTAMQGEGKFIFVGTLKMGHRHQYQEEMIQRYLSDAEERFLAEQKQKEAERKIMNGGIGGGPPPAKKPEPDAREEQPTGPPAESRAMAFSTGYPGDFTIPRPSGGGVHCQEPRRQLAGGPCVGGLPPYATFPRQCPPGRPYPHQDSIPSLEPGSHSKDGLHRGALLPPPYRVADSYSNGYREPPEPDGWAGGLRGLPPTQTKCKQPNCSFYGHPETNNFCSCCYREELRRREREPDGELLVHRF
Summary of the method: as §1

[3] = molecular target: PRPF8 (UniProt Q6P2Q9)
Summary of the method: as §1

[4] = molecular target: T3, PSMD7 (UniProt P51665)
T3 sequence (whole entry): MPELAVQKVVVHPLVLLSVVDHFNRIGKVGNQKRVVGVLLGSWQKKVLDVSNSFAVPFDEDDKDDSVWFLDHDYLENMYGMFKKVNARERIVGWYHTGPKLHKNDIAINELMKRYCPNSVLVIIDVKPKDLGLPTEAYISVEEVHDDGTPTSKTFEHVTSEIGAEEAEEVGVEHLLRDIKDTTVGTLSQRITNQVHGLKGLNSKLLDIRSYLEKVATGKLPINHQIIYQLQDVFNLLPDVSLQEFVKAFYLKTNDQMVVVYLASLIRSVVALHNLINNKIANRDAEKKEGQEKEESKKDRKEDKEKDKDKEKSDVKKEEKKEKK
Summary of the method: as §1

[5] = molecular target: UCHL1 (UniProt P09936)
UCHL1, sequence (P09936 whole entry, looked up): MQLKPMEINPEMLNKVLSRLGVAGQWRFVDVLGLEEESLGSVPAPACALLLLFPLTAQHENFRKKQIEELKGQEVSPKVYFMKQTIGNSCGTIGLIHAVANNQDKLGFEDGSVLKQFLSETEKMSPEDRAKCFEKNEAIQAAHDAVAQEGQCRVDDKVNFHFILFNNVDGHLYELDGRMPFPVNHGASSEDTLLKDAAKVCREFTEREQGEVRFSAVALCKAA
Summary of the method: as §1

[6] = molecular target: T4, UCHL3 (UniProt P15374)
T4 sequence (whole entry): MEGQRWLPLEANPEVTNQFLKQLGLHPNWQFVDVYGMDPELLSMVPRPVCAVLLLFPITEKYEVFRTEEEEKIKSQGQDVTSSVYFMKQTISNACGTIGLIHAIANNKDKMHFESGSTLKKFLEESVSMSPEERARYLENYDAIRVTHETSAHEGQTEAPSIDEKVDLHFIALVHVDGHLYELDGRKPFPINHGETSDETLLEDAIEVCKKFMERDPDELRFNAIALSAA
Summary of the method: as §1

[7] = molecular target: T5, UCHL5 (UniProt Q9Y5K5)
T5 sequence (whole entry): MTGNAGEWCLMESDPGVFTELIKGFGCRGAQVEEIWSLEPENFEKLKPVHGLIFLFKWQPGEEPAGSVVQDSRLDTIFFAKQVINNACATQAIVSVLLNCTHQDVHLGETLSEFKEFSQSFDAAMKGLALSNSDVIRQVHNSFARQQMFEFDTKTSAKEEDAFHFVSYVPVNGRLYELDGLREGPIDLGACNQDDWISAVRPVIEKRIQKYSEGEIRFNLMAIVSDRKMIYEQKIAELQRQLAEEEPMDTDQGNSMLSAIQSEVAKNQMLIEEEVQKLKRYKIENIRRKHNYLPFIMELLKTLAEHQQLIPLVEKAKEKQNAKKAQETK
Summary of the method: as §1

[8] = molecular target: USP10 (UniProt Q14694)
USP10, sequence (Q14694 whole entry): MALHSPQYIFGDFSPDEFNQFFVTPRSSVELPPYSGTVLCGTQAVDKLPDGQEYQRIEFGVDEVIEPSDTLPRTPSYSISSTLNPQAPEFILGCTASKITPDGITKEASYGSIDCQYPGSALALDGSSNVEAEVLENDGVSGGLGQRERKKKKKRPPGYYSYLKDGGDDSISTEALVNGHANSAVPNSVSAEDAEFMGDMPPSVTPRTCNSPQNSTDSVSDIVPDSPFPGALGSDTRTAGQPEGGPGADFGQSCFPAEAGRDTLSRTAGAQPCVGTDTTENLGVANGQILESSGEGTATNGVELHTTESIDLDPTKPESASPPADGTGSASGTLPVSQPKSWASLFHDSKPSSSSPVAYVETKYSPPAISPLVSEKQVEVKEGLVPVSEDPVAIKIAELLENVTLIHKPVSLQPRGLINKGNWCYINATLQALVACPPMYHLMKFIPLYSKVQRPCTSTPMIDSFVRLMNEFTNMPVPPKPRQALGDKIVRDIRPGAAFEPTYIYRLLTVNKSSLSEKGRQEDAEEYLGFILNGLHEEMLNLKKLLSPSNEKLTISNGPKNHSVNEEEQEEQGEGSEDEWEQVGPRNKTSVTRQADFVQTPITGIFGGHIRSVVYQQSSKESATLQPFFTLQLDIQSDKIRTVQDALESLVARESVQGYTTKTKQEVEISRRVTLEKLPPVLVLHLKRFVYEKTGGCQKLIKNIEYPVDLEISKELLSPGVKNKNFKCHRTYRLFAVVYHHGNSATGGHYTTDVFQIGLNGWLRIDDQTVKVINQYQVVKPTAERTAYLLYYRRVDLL
Summary of the method: as §1

[9] = molecular target: T6, USP15 (UniProt Q9Y4E8)
T6 sequence (whole entry): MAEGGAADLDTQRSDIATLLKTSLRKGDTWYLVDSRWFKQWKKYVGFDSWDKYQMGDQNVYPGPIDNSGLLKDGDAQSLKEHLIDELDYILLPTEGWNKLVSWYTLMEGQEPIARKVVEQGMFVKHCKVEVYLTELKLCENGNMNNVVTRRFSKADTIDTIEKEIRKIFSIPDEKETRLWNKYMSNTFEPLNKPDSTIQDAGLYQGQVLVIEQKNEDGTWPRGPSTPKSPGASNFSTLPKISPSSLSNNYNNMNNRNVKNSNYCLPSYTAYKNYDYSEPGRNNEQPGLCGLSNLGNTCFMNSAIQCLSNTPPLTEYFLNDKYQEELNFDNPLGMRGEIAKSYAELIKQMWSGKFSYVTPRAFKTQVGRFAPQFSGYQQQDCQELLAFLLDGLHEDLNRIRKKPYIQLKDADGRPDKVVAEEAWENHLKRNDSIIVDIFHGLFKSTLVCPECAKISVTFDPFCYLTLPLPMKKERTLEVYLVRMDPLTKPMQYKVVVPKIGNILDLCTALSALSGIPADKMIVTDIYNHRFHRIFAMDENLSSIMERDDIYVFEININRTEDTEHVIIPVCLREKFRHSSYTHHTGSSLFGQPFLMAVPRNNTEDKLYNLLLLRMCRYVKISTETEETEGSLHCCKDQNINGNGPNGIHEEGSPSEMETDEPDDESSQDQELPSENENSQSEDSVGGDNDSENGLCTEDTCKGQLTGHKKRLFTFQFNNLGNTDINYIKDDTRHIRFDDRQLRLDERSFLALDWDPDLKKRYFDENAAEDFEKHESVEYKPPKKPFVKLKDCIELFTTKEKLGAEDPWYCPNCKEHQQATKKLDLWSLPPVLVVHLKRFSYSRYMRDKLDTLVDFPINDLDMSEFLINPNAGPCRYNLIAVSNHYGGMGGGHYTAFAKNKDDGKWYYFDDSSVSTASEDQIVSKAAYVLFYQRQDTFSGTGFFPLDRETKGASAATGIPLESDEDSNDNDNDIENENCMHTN
Summary of the method: as §1

Measured: log2 ratio of Biotin-Ahx-Ub-VS probe labelling

Cl.O=C(CCl)NCCN1CCc2ccccc21
inactive: [1] -0.983 | [2] -0.675 | [3] 0.014 | [4] -0.0696 | [6] -0.556 | [8] -0.344 | [9] -0.991
active: [5] -2.25 | [7] -1.03
